Unmarked numbers belong to inactive results. No rule for the calls is given here.

By inhibition is commonly meant the relative decrease from the control value, in per cent.

The target in the assay is Lethal factor (Bacillus anthracis) (UniProt P15917). In words: Lethal factor protease inhibitors, Bacillus anthracis, multiplex microsphere cleavage assay, validation set (AID 588461). The note with it: flow cytometry, at 10 µM, hits give high values. For orientation: Flow cytometry measures light scatter and fluorescence of single cells or particles in a stream.
Turning to `C/C(=N\NC(=O)c1ccccc1[N+](=O)[O-])c1ccc(Br)s1`, the inhibition was 5.5%. Take `c1ccc2c(c1)CCCC2C1=NCCN1` (centres undefined): the inhibition was 0.6%. As for `Cc1cccc(N2C(=O)C3C(c4ccccc4)OC4(C(=O)c5ccccc5C4=O)C3C2=O)c1` (centres undefined), the figure is -3.5%.

As for `Cc1ccc(CSCC(=O)NCCCN2CCOCC2)cc1`, the inhibition is 3.8%.

Values taken from PubChem BioAssay.
